Assay results: PubChem BioAssay (Tox21)
Unmarked numbers belong to inactive results. Unless noted, calls follow the shape of the dose curve; as a rule, active = well fitted activation curve with a large enough effect in the repeat runs; inconclusive = weak or mixed curves; inactive = flat fitted curve, though single readings scatter.

molecular target: Gonadotropin-releasing hormone receptor (Homo sapiens) (UniProt P30968); assay: Human gonadotropin-releasing hormone receptor (GnRHR) small molecule agonists, calcium flux assay in GnRHR-HEK293 cells (AID 1920063; calls by dose curve; also: nearly all actives have a fitted effect of over 35% in size); settings: calcium flux fluorescence, agonist mode; series mostly up to 57.6 µM; activity change: at the top concentration
Sequence (P30968 whole entry, looked up): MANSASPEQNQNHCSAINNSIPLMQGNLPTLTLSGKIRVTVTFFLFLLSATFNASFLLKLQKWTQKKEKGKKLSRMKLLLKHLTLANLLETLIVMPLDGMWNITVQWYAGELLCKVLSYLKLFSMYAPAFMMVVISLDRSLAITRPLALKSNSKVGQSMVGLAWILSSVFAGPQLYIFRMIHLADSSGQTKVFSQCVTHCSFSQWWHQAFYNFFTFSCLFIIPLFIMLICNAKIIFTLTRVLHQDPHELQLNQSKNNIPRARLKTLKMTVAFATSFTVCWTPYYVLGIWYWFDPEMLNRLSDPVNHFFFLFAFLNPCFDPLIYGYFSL
In short: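 Calcium flux, agonist mode, human GnRHR stably integrated in HEK293; dye 1 h at 37 C before compound; Ex/Em=480/540 kinetic read, 3 min; 15 concentrations, triplicate.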
% is scaled to controls: 0 for no effect and ±100 for the full control effect.

Row | SMILES | activity change
1 | Nc1ccccc1Nc1ccccc1 | 2.03%
2 | CC[C@H](C)C(=O)O[C@H]1C[C@H](O)C=C2C=C[C@H](C)[C@H](CC[C@@H](O)C[C@@H](O)CC(=O)O)[C@H]21 | -0.453%
3 | CC(=O)c1ccc2c(c1)Cc1ccccc1-2 | -0.805%
4 | Cn1c(=O)c2c(ncn2CC2OCCO2)n(C)c1=O | -1.37% [at 26.4 µM, stronger effect = higher value]
5 | C=CCc1cc(S(=O)(=O)c2ccc(O)c(CC=C)c2)ccc1O | 3.46%
6 | CCCCOc1ccc(CC(=O)NO)cc1 | -1.27% [at 26.4 µM, stronger effect = higher value]
7 | CC(C)=CC=O | 3.32%
8 | O=C(O)c1cccnc1Nc1cccc(C(F)(F)F)c1 | 0.344% [at 26.4 µM, stronger effect = higher value]
9 | O=C1CCc2cc(OCCCCc3nnnn3C3CCCCC3)ccc2N1 | 0.0913% [at 26.4 µM, stronger effect = higher value]
10 | CCC(C)(C)OC | -0.212%
11 | CC(=O)CCC1=C(C)CCCC1(C)C | 4.85%
12 | CCN1CCN(C(=O)N[C@@H](C(=O)N[C@@H]2C(=O)N3[C@@H]2SC(C)(C)[C@H]3C(=O)O)c2ccccc2)C(=O)C1=O | -1.48% [at 26.4 µM, stronger effect = higher value]
13 | CCCCCC(C)O (stereo not given) | -0.116%
14 | CC(C)(C)C(O)/C=C/c1ccc2c(c1)OCO2 (stereo not given) | -0.412% [at 26.4 µM, stronger effect = higher value]
15 | CC1(C)O[C@@H]2C[C@H]3[C@@H]4C[C@H](F)C5=CC(=O)C=C[C@]5(C)[C@H]4[C@@H](O)C[C@]3(C)[C@]2(C(=O)CO)O1 | 3.37% [at 26.4 µM, stronger effect = higher value]
16 | C=C(C)C(=O)OCc1ccccc1 | 0.0199%
17 | O=C(Cl)c1cccc([N+](=O)[O-])c1 | 3.22%
18 | CN1CC(=O)N2[C@H](c3ccc4c(c3)OCO4)c3[nH]c4ccccc4c3C[C@@H]2C1=O | -0.364% [at 26.4 µM, stronger effect = higher value]
19 | CCCc1nc(C)c2c(=O)[nH]c(-c3cc(S(=O)(=O)N4CCN(CC)CC4)ccc3OCC)nn12 | -1.9% [at 26.4 µM, stronger effect = higher value]
20 | COc1ccnc(CS(=O)c2nc3ccc(OC(F)F)cc3[nH]2)c1OC (stereo not given) | 0.965% [at 26.4 µM, stronger effect = higher value]

Row | SMILES | activity change
21 | Cc1ccc(OC(=O)CC(C)C)cc1 | 0.119%
22 | Nc1ccn([C@@H]2O[C@H](CO)[C@@H](O)[C@@H]2O)c(=O)n1 | 9.47%
23 | CN1C(C(=O)Nc2ccccn2)=C(O)c2sccc2S1(=O)=O | -1.86% [at 26.4 µM, stronger effect = higher value]
24 | O=C(O)CO | 1.83%
25 | C=C(C)C(=O)OCCOCCOC(=O)C(=C)C | -0.174%
26 | O=C(Nc1cccc(Cl)c1)OCC#CCCl | -0.581%
27 | CCNC(=O)NCc1cccc(Cl)c1 | -0.418% [at 26.4 µM, stronger effect = higher value]
28 | O=C1CCCCCO1 | -1.09%
29 | COc1nc(C)nc(Cl)c1NC1=NCCN1 | 2.95% [at 26.4 µM, stronger effect = higher value]
30 | Cc1ccc(Cl)c(Nc2ccccc2C(=O)O)c1Cl | -1.48% [at 26.4 µM, stronger effect = higher value]
31 | CCOC(=O)CC(=O)c1ccccc1 | -0.197%
32 | CO/N=C(/C(=O)N[C@@H]1C(=O)N2C(C(=O)[O-])=C(C[n+]3ccn4ncccc43)CS[C@H]12)c1nsc(N)n1 | 4.27% [at 26.4 µM, stronger effect = higher value]
33 | O=C1CCCCC1C1CCCCC1 (stereo not given) | -0.677%
34 | N#Cc1ccccc1O | -1.5%
35 | O=C1NCC2(CCN(CCc3ccccc3)CC2)O1 | -0.141% [at 26.4 µM, stronger effect = higher value]
36 | CN(C)C(=O)Nc1ccccc1 | -0.404%
37 | CC(C)CO | -0.677%
38 | CC[C@H]1OC(=O)[C@H](C)[C@@H](O[C@H]2C[C@@](C)(OC)[C@@H](O)[C@H](C)O2)[C@H](C)[C@@H](O[C@@H]2O[C@H](C)C[C@H](N(C)C)[C@H]2O)[C@](C)(O)C[C@@H](C)/C(=N\OCOCCOC)[C@H](C)[C@@H](O)[C@]1(C)O | 0.312% [at 26.4 µM, stronger effect = higher value]
39 | Nc1ccc(Oc2ccc(N)c(N)c2)cc1 | 5.6%
40 | CC(C)COC(=O)CCCCC(=O)OCC(C)C | 5.21%

molecular target: KiSS-1 receptor (Homo sapiens) (UniProt Q969F8); assay: Human kisspeptin (KISS1R) small molecule agonists, calcium flux assay in KISS1R-HEK293 cells (AID 1920064); settings: KISS1R-HEK293, calcium flux fluorescence, agonist; series mostly up to 76.8 µM; activation: at the top concentration
Sequence (Q969F8 whole entry, looked up): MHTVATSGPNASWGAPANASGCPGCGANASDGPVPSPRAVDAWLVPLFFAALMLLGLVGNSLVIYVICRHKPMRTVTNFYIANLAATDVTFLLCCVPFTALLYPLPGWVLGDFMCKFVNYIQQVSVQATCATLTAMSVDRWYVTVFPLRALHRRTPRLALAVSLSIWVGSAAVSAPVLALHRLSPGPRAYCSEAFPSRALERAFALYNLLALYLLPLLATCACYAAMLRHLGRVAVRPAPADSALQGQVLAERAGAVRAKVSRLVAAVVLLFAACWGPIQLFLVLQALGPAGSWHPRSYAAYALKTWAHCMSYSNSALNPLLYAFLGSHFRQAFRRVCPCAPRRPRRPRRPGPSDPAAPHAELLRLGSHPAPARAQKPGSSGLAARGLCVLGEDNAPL
In short: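 Triplicate 15-concentration series were applied to dye-loaded human KISS1R HEK293 cells, and agonist-evoked calcium fluorescence was captured for 3 min.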

Row | SMILES | activation
41 | Nc1ccccc1Nc1ccccc1 | 0.885%
42 | CC[C@H](C)C(=O)O[C@H]1C[C@H](O)C=C2C=C[C@H](C)[C@H](CC[C@@H](O)C[C@@H](O)CC(=O)O)[C@H]21 | 3.54%
43 | CC(=O)c1ccc2c(c1)Cc1ccccc1-2 | -3.86%
44 | Cn1c(=O)c2c(ncn2CC2OCCO2)n(C)c1=O | 0.931% [at 35.3 µM]
45 | C=CCc1cc(S(=O)(=O)c2ccc(O)c(CC=C)c2)ccc1O | 2.93%
46 | CCCCOc1ccc(CC(=O)NO)cc1 | -0.514% [at 35.3 µM]
47 | CC(C)=CC=O | 0.822%
48 | O=C(O)c1cccnc1Nc1cccc(C(F)(F)F)c1 | 0.012% [at 35.3 µM]
49 | O=C1CCc2cc(OCCCCc3nnnn3C3CCCCC3)ccc2N1 | -1.84% [at 35.3 µM]
50 | CCC(C)(C)OC | -2.02%
51 | CC(=O)CCC1=C(C)CCCC1(C)C | -2.74%
52 | CCN1CCN(C(=O)N[C@@H](C(=O)N[C@@H]2C(=O)N3[C@@H]2SC(C)(C)[C@H]3C(=O)O)c2ccccc2)C(=O)C1=O | 0.465% [at 35.3 µM]
53 | CCCCCC(C)O (stereo not given) | 4.44%
54 | CC(C)(C)C(O)/C=C/c1ccc2c(c1)OCO2 (stereo not given) | 0.729% [at 35.3 µM]
55 | CC1(C)O[C@@H]2C[C@H]3[C@@H]4C[C@H](F)C5=CC(=O)C=C[C@]5(C)[C@H]4[C@@H](O)C[C@]3(C)[C@]2(C(=O)CO)O1 | 0.0264% [at 35.3 µM]
56 | C=C(C)C(=O)OCc1ccccc1 | -1.08%
57 | O=C(Cl)c1cccc([N+](=O)[O-])c1 | 0.9%
58 | CN1CC(=O)N2[C@H](c3ccc4c(c3)OCO4)c3[nH]c4ccccc4c3C[C@@H]2C1=O | 2.94% [at 35.3 µM]
59 | CCCc1nc(C)c2c(=O)[nH]c(-c3cc(S(=O)(=O)N4CCN(CC)CC4)ccc3OCC)nn12 | -0.732% [at 35.3 µM]
60 | COc1ccnc(CS(=O)c2nc3ccc(OC(F)F)cc3[nH]2)c1OC (stereo not given) | 0.626% [at 35.3 µM]

Row | SMILES | activation
61 | Cc1ccc(OC(=O)CC(C)C)cc1 | -0.847%
62 | Nc1ccn([C@@H]2O[C@H](CO)[C@@H](O)[C@@H]2O)c(=O)n1 | -1.4%
63 | CN1C(C(=O)Nc2ccccn2)=C(O)c2sccc2S1(=O)=O | 1.52% [at 35.3 µM]
64 | O=C(O)CO | 2.82%
65 | C=C(C)C(=O)OCCOCCOC(=O)C(=C)C | -0.31%
66 | O=C(Nc1cccc(Cl)c1)OCC#CCCl | -1.55%
67 | CCNC(=O)NCc1cccc(Cl)c1 | -1.06% [at 35.3 µM]
68 | O=C1CCCCCO1 | 0.914%
69 | COc1nc(C)nc(Cl)c1NC1=NCCN1 | -0.214% [at 35.3 µM]
70 | Cc1ccc(Cl)c(Nc2ccccc2C(=O)O)c1Cl | -2.35% [at 35.3 µM]
71 | CCOC(=O)CC(=O)c1ccccc1 | -8.34%
72 | CO/N=C(/C(=O)N[C@@H]1C(=O)N2C(C(=O)[O-])=C(C[n+]3ccn4ncccc43)CS[C@H]12)c1nsc(N)n1 | -0.196% [at 35.3 µM]
73 | O=C1CCCCC1C1CCCCC1 (stereo not given) | 2.82%
74 | N#Cc1ccccc1O | 0.549%
75 | O=C1NCC2(CCN(CCc3ccccc3)CC2)O1 | 1.13% [at 35.3 µM]
76 | CN(C)C(=O)Nc1ccccc1 | -2.51%
77 | CC(C)CO | -0.213%
78 | CC[C@H]1OC(=O)[C@H](C)[C@@H](O[C@H]2C[C@@](C)(OC)[C@@H](O)[C@H](C)O2)[C@H](C)[C@@H](O[C@@H]2O[C@H](C)C[C@H](N(C)C)[C@H]2O)[C@](C)(O)C[C@@H](C)/C(=N\OCOCCOC)[C@H](C)[C@@H](O)[C@]1(C)O | -0.282% [at 35.3 µM]
79 | Nc1ccc(Oc2ccc(N)c(N)c2)cc1 | -2.96%
80 | CC(C)COC(=O)CCCCC(=O)OCC(C)C | -0.262%
